# Laboratory results reported in the supplement of paper PMC10338343.
# ± gives the standard deviation.
# System: MILI (PIWIL2) piRISC loaded with piRNA #1 (26 nt)
# Experiment: pre-steady-state target cleavage rate (min^-1); guide: piRNA #1 5'p-UGAGGUAGUAGGUUGUAUAGUAUCCA; MIWI and MILI are mouse PIWI proteins and EfPiwi is from a freshwater sponge; tags in brackets are library labels; higher = faster piRNA-guided slicing of the target
# Conditions: auxiliary factor: 500 nM mouse GTSF1
# Procedure, shortened: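 Using HEPES–potassium acetate buffer at 33 °C, 1 nM active affinity-purified piRISC with a single synthetic guide was mixed with 0.1 nM transcribed, DNA-blocked target RNA library for 0–8 or 0–960 min, with or without 500 nM GTSF1 partner protein. Uncleaved targets were sequenced and normalised to depth and to weakly complementary targets, and three trials were pooled with k3 capped at 0.0001 min^-1. A burst-and-steady-state fit gave the pre-steady-state cleavage rate.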
row,Sequence,pre-steady-state target cleavage rate
1,GGAGACCUUACUAUACAAGCUUCUACCUCA,0.036 ± 0.0065
2,GGAGACCAUACUAUACAACCUUCAACCUCA,0.0066 ± 0.0029
3,GGAGACCUAUGAAUACAAGCUUCUACCUCA,0.0038 ± 0.002
4,GGAGACCUAACAAUACAACCAACUACCUCA,0.00518 ± 0.004
5,GGAGUGGAUACUUUAGAACCUACUACCUCA,0.116 ± 0.0096
6,GGAGACCUAUGAUAACAAGCUACUACCUCA,0.0133 ± 0.0028
7,GGAGACCUAAGUAUACAACGUACUACCUCA,0.0111 ± 0.0021
8,GGAGACCUAUGUAUACAACCUACUUGCUCA,0.0104 ± 0.0037
9,GGAGACCUAUGUACACAACCUACUACCUCA,0.0498 ± 0.0086
10,GGAGACCUAUCUUUACAACGUACUACCUCA,0.00834 ± 0.002
11,GGAGACCAUAGUAUACAACCUACAACCUCA,0.129 ± 0.017
12,GGAGAGGAUACUUAACAACCUACUACCUCA,0.163 ± 0.013
13,GGAGACCAUACUUUACAACCUACAACCUCA,0.14 ± 0.018
14,GGAGACCAUACAAUACAACCUACUAGCUCA,0.181 ± 0.029
15,GGAGACCUAUGAUAUCUACCUACUACCUGA,< 0.0001
16,GGAGACCUAUGUAUAGAAGCUACUACCUCA,0.0984 ± 0.013
17,GGAGACCUAUGAUAUCAACCUACAACCUCA,0.00288 ± 0.0026
18,GGAGACCAUACUAUUCAACCAACUACCUCA,0.00316 ± 0.0029
19,GGAGACCUAUCUAUACAACCUACCACCUCA,0.0927 ± 0.018
20,GGAGACGAUACUAUACAACCUACUUCCUCA,0.0885 ± 0.024

row,Sequence,pre-steady-state target cleavage rate
1,GGAGACCUAUGAUUACAUCCUACUACCUGA,0.0052 ± 0.0025
2,GGAGACCUAUGAUAUGUUCCUACUACCAUCA,< 0.0001
3,GGAGACCUAUGAUAAAACCUACUACCUCA,0.00798 ± 0.0023
4,GGAGUCGAUACUAUACAACCAACUACCUCA,0.0053 ± 0.0019
5,GGAGACCUAUGAUAACAACCUACUCACCUCA,0.00465 ± 0.0027
6,GGAGACCUAUGUAUACAACCUUCAACCUCA,0.00276 ± 0.0024
7,GGAGACCAUACAAUACAACCUACUACGUCA,0.0912 ± 0.014
8,GGAGACCUAUGAUAUGUUGCUACUAGGACA,< 0.0001
9,GGAGACCAUACUAUACUACCUUCUACCUCA,0.0171 ± 0.0044
10,GGAGACCUAACUAGACAACCUACUACCUCA,0.0997 ± 0.02
11,GGAGACCUAUGAUAUGUUCCUACUUCCUCA,< 0.0001
12,GGAGACCUAUCAAUACAAGCUACUACCUCA,0.108 ± 0.013
13,GGAGACCAUUCUAUACUACCUACUACCUCA,0.111 ± 0.013
14,GGAGACCUAUGAUAUCAACUCUACUACCUCA,< 0.0001
15,GGAGACCUAUGAUAUGUACCUACUAGGACA,< 0.0001
16,GGAGUGGAUAGUAUAGAACCUACUACCUCA,0.146 ± 0.013
17,GGAGACGAUACUAUUGAACCUACUACCUCA,0.157 ± 0.016
18,GGAGACCUAUGAUAUGUUCCUACUAGCUCA,< 0.0001
19,GGAGACCUAUGUAUACAACCUACUCACCUCA,0.0823 ± 0.015
20,GGAGACCUAUGUAUUCAACCUACUACCUCA,0.0588 ± 0.0091
